In PubChem BioAssay AID651593 (National Center for Advancing Translational Sciences (NCATS), 2012):
Several values for one entry are separate records, joined by “and”; a condition that tells them apart may be missing. Equal entries are not always repeated. About 860 (78%) of roughly 1,100 compounds were called active. Not shown: some 19% with an inconclusive outcome. Calls come from the whole dose curve; as a rule, active = well fitted activation curve with a large enough effect; inconclusive = small, poorly fitted or top-dose-only effect; inactive = flat fitted curve, though single readings scatter. So high a share suggests a set chosen from earlier hits. The list shows a part of the results.
Potency is the fitted concentration of half-maximal effect.

Test: qHTS of Nrf2 Activators: Hit Validation in Primary Assay; note: nearly all actives have a fitted effect of over 70% in size
Conditions: Nrf2/ARE reporter cell assay; Potency: activation; series mostly up to 46.1 µM
How it was run: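 AREc32 cells stably carrying an ARE-driven firefly luciferase, plated overnight, then exposed 24 h at 37 °C to compounds at several concentrations. ARE activation read as luminescence with Steady-Glo after 30 min at room temperature.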
In the case of `O=C(NNC(=O)C12CC3CC(CC(C3)C1)C2)c1cccc([N+](=O)[O-])c1`, the Potency is reported as “inactive”.
For `COc1ccc(-c2nnc3c4ccccc4c(C)nn23)cc1`, the Potency was 3.66 µM (active).
With `COc1cccc(/C=C2/CCC(CN(C)C)C2=O)c1` (stereo not drawn) the Potency was 3.66 µM (active).
With `CSc1ccc(-c2cc(=O)c3ccccc3o2)cc1` the Potency was 2.06 µM (active).
With `COC(=O)C1=C(C)N(C)C(=O)/C1=C\c1ccco1` the Potency was 2.06 µM (active).
For `O=C(N/N=C/C=C/c1ccco1)c1cnccn1`, the Potency was 9.2 µM (active).
In the case of `COc1ccc(C(C#N)=C2C=CC(=NO)C=C2)cc1`, the Potency is reported as 1.3 µM (active).
In the case of `Cc1ccc2nc(N(CCN(C)C)C(=O)/C=C/c3cccs3)sc2c1`, the Potency is reported as 4.61 µM (active).
For `O=[N+]([O-])c1cccc(-c2cnc3ccccc3n2)c1`, the Potency was 6.51 µM (active).
With `Cc1cccc2c(=O)n(C(=O)c3ccccc3)c(N)nc12` the Potency was 1.03 µM (active).
For `O=[N+]([O-])c1ccccc1C=CC=NN=Cc1ccccc1O`, the Potency was 3.26 µM (active).
In the case of `Clc1cc(Cl)cc(Nc2ncnc(-n3cccc3)n2)c1`, the Potency is reported as 2.59 µM (active).
With `CC(=O)Cn1nnc2sc(-c3ccccc3)cc2c1=O` the Potency was 2.06 µM (active) and 5.8 µM (active).
In the case of `O=C1C(=Cc2ccco2)CCCC1=Cc1ccco1`, the Potency is reported as 3.26 µM (active).
With `O=C(Nc1ccccc1O)c1cccc(NC(=O)c2ccco2)c1` the Potency was 4.11 µM (active).
For `[O-][n+]1onc2c3ccnnc3ccc21`, the Potency was 10.3 µM (active).
In the case of `Cc1ccc(N=C2NC(=O)S/C2=C\c2ccco2)cc1`, the Potency is reported as 7.31 µM (active).
With `N/C(=N\OC(=O)c1cc(Cl)ccc1Cl)c1ccncc1` the Potency was 5.17 µM (active).
In the case of `NS(=O)(=O)c1ccc(Sc2nc3ccccc3s2)c([N+](=O)[O-])c1`, the Potency is reported as 16.4 µM (active).
With `O=C(Nc1ccccn1)Nc1ccccc1[N+](=O)[O-]` the Potency was 4.11 µM (active).
For `O=C1C(=Cc2cccc(F)c2)Cc2ccccc21`, the Potency was 13 µM (active).
With `C=CCn1c(SCC(C)=O)nc2scc(-c3ccco3)c2c1=O` the Potency was 0.731 µM (active).
With `S=c1[nH]nc(-c2cccnc2)n1/N=C/C(Cl)=C\c1ccccc1` the Potency was 14.6 µM (active).
With `C=CCSc1nccc(-c2cc(Cl)sc2Cl)n1` the Potency was 6.51 µM (active).
In the case of `CC(=O)Nc1cc(-c2ccsc2)cn2c(-c3ccc(F)cc3)cnc12`, the Potency is reported as 5.17 µM (active).
With `O=C(Nc1ccc(Cl)cn1)c1cnn2cccnc12` the Potency was 5.17 µM (active).
With `O=C(/C=C/Nc1ccc(F)cc1)c1cccs1` the Potency was 6.51 µM (active).
With `Cc1cccc(NC(=S)NC(=O)c2cccs2)n1` the Potency was 8.2 µM (active).
In the case of `Oc1ccc(Cl)cc1/C=C/c1ccc2cccc(O)c2n1`, the Potency is reported as 4.61 µM (active).
In the case of `Cc1ccc(NC(=O)/C=C/c2ccc([N+](=O)[O-])s2)cc1`, the Potency is reported as 2.31 µM (active).
For `O=C(Nc1nc(=O)c2ccccc2s1)c1ccccc1`, the Potency was 0.731 µM (active).
For `O=C(/C=C/Nc1ccc(F)c(Cl)c1)c1ccco1`, the Potency was 1.3 µM (active).
With `N#C/C(=C(/O)c1ccco1)c1nc2ccccc2[nH]1` the Potency was 2.59 µM (active).
In the case of `CCN(CC)c1ccc2c(c1)oc(=O)c1c(Cl)cc(=O)oc12`, the Potency is reported as “inactive”.
With `CCCn1nc([N+](=O)[O-])c(C(C#N)c2nc3ccccc3s2)c(Cl)c1=O` (stereo not drawn) the Potency was 2.31 µM (active).
In the case of `COc1ccc(S(=O)(=O)N2CCN(C(=O)c3ccc([N+](=O)[O-])o3)CC2)cc1`, the Potency is reported as 5.8 µM (active).
In the case of `Cc1noc(C(=O)Nc2cc(Cl)ccc2O)c1Cl`, the Potency is reported as 2.91 µM (active).
With `COc1ccc(Cl)cc1NC(=O)c1cc(C)no1` the Potency was 10.3 µM (active).
With `CCOc1ccccc1NC(=S)NC(=O)c1ccco1` the Potency was 10.3 µM (active).
With `O=c1c2ccccc2oc2cc(Br)ccc12` the Potency was 2.59 µM (active).
In the case of `COc1cc2c(c(Br)c1N)-c1cc(Br)c(N)cc1C2=O`, the Potency is reported as 4.11 µM (active).
For `O=C1/C(=C\c2ccco2)NC(=S)N1c1ccccc1`, the Potency was 3.66 µM (active).
In the case of `Oc1ccc(NCc2cccc(OCc3ccc(F)cc3)c2)cc1`, the Potency is reported as “inactive”.
With `Cc1cc(NC(=O)c2ccccc2)nc2c1c(=O)oc1ccccc12` the Potency was 1.46 µM (active).
With `COC(=O)c1sccc1NC(=O)c1ccccc1` the Potency was 20.6 µM (active).
In the case of `Cc1c(=O)n(OCc2ccc(Cl)cc2)c2ccccc2[n+]1[O-]`, the Potency is reported as 1.64 µM (active).
In the case of `COc1cccc(C(=O)Nc2cc(Cl)c(O)c(Cl)c2)c1`, the Potency is reported as 5.17 µM (active).
For `COC(=O)C1=C(C)N(c2ccc(Br)cc2)C(=O)/C1=C\c1ccco1`, the Potency was 18.4 µM (active).
In the case of `O=c1[nH]c(O)c(/C=C2\C=Nc3ccccc32)[nH]1`, the Potency is reported as 14.6 µM (active).
With `CCC1C/C(=C/c2cccs2)C(=O)/C(=C/c2cccs2)C1` (stereo not drawn) the Potency was 2.31 µM (active).
In the case of `O=C(Cn1ncc(Cl)c(Cl)c1=O)NC1CCS(=O)(=O)C1` (stereo not drawn), the Potency is reported as 6.51 µM (active).
In the case of `Cc1ccc(S(=O)(=O)c2nc(S(C)(=O)=O)sc2N2CCOCC2)cc1`, the Potency is reported as 8.2 µM (active).
For `FC(F)(F)c1ccccc1Cc1c(-c2ccccc2)nc2c3ccccc3ccn12`, the Potency was 14.6 µM (active).
In the case of `Nc1c(C(=O)c2ccc(Br)s2)oc2ccccc12`, the Potency is reported as 5.17 µM (active).
For `Cc1csc2nc(NC(=O)c3ccccc3)sc(=O)c12`, the Potency was 8.2 µM (active).
For `Cc1ccsc1/C=N/N=C1\C(=O)Nc2ccccc21`, the Potency was 7.31 µM (active).
In the case of `CCOc1cc(C=O)cc(N=Nc2cccc([N+](=O)[O-])c2)c1O`, the Potency is reported as 16.4 µM (active).
With `CC(/C=N/Nc1nnc2c(n1)[nH]c1ccccc12)=C\c1ccco1` the Potency was 10.3 µM (active).
With `O=C(N/N=C/c1ccc(Br)s1)c1cccs1` the Potency was 2.91 µM (active).
In the case of `CCOC(=O)COn1c(=O)c(-c2ccco2)[n+]([O-])c2ccccc21`, the Potency is reported as 9.2 µM (active).
With `COc1ccc2[nH]c3c(NCc4ccco4)ncnc3c2c1` the Potency was 2.59 µM (active).
With `Fc1cccc(Cc2c(-c3ccco3)nc3ccc(Br)cn23)c1` the Potency was 20.6 µM (active).
With `O=C(Nc1nc(-c2ccncc2)cs1)c1ccco1` the Potency was 4.11 µM (active).
With `O=c1cc(-c2ccccc2)nc2c(Cl)cc(Cl)cn12` the Potency was 3.66 µM (active).
For `O=C(CCS(=O)(=O)c1ccccc1)Nc1nc2c(s1)COc1ccccc1-2`, the Potency was 6.51 µM (active).
With `O=C1C(Cl)=C(N2CCN(c3ccccc3[N+](=O)[O-])CC2)C(=O)c2ccccc21` the Potency was 3.66 µM (active).
For `COc1ccc(NC(=O)c2ccc([N+](=O)[O-])s2)c([N+](=O)[O-])c1`, the Potency was 9.2 µM (active).
In the case of `CC(C)=NNc1cnnc2ccc([N+](=O)[O-])cc12`, the Potency is reported as 18.4 µM (active).
